Most compounds without a hit are left out; they make up all but 3% or so of the library.
SENP7 inh: blocks the human protease SENP7. recombinant SENP7, Z-RLRGG-aminoluciferin luminescence, 40 min. hit rate 1.5% among 330,000. inhibition, % at 5 µM. AID 434973. Q9BQF6;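 active = inhibition above about 50% at the single test dose, limit read from the data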;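 also: plate controls were DMSO with enzyme for no effect and no enzyme buffer wells for full effect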
Target sequence (Q9BQF6 706-1050 limits assumed): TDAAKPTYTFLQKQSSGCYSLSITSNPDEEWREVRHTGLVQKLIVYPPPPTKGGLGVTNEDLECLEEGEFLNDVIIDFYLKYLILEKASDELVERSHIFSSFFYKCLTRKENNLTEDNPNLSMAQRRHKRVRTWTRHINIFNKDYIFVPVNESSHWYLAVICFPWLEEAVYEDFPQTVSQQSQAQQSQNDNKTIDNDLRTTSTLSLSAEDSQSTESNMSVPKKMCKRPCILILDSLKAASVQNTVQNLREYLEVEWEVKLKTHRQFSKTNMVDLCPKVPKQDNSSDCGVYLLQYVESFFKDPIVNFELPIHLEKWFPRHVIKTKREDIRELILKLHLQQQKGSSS
TRAIL sens C8: sensitizes caspase-8 expressing cells to TRAIL | NB7+C8 cells + TRAIL, ATPlite viability luminescence | AID 624354 | hit rate 1% among 360,000 | inhibition (viability loss, TRAIL sensitization), % at 10 µM;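 active = compounds causing at least 50% loss of cell viability in the single-dose screen, relative to plate controls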
SENP8 block-1: inhibitors of human SENP8 protease. Q96LD8. recombinant SENP8, Nedd8 substrate fluorescence. inhibition, % at 20 µM. hit rate 0.64% among 360,000. AID 602440; in the data active = inhibition mostly above about 40%, no sharp cut-off; inactive = mostly below about 27%
SENP8 block-2: blocks the human protease SENP8. purified SENP8, Z-RLRGG-aminoluciferin cleavage, luminescence. inhibition, % at 10 µM. hit rate 1.2% among 330,000; in the data active = inhibition above about 50%
PPC-1+TRAIL kill: compounds killing PPC-1 cancer cells with TRAIL present (potentiator screen, no TRAIL-free arm) | hit rate 0.41% among 220,000 | AID 1443 | cell killing (% activity), % at 4 µM or 5 µM | PPC-1 cells + TRAIL, ATPLite viability luminescence;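 active = cell killing above 50% in the first pass at 4 µM, then a duplicate retest at 5 µM averaging 50% or more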;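 also: plate controls were cells with TRAIL plus DMSO for no effect and medium-only wells lacking cells for full effect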
SENP6 inh: inhibitors of human SENP6 protease. Q9GZR1. inhibition, % at 10 µM. Recombinant SENP6 catalytic domain, aminoluciferin luminescence. hit rate 1.8% among 330,000;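 active = inhibition above about 50% at the single tested dose, limit read from the data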;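 also: plate controls were DMSO wells with enzyme for no effect and DMSO wells lacking enzyme for full effect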
SENP8 conf: human SENP8 inhibition, confirmed; inhibition, % at 12.5 µM; hit rate 40% among 6,200; shares compounds with SENP7 inh; Recombinant SENP8, Z-RLRGG-aminoluciferin luminescence, 60 min;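 active = mean inhibition across replicates above about 50%, limit read from the data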
SENP6 confirm: human SENP6 inhibition, confirmed. recombinant SENP6, Z-RLRGG-aminoluciferin luminescence. hit rate 58% among 6,200. inhibition, % at 12.5 µM. shares compounds with SENP7 inh
SENP7 conf: human SENP7 inhibition, confirmed. shares compounds with SENP7 inh. recombinant SENP7, Z-RLRGG-aminoluciferin luminescence, 40 min. inhibition, % at 12.5 µM. hit rate 69% among 6,200
Casp3 SENP sel: inhibits human caspase-3 in SENP selectivity test | shares compounds with SENP7 inh | purified caspase-3, Z-DEVD-aminoluciferin luminescence, 60 min | inhibition, % at 12.5 µM | hit rate 60% among 6,200 | AID 488918;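 active = mean inhibition above about 50%, limit read from the data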;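 also: plate controls were enzyme with DMSO for no effect and wells without caspase-3 for full effect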
Target sequence (P42574 28-227 limits assumed): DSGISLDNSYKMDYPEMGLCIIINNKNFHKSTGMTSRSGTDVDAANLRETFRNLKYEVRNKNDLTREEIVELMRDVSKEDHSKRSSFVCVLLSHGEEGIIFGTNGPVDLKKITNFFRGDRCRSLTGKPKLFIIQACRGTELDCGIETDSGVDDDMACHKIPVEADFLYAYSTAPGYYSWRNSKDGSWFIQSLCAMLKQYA
Luc interf: interferes with luciferase luminescence in SENP counter-screen; shares compounds with SENP7 inh; Pre-incubated SENP8/Z-RLRGG-aminoluciferin, luciferase luminescence interference; inhibition, % at 12.5 µM; hit rate 39% among 6,200; AID 488919;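 active = mean inhibition above about 50% when retested at one dose, limit read from the data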;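 also: plate controls were DMSO wells with completed reaction for no effect and substrate without enzyme for full effect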
An asterisk follows results filed as active; x = no result shown.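 The calls were made as follows, unless noted: active = mean inhibition above about 50% in the one-dose retest (limit read from the data); inactive = the rest.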

SMILES	SENP7 inh	TRAIL sens C8	SENP8 block-1	SENP8 block-2	PPC-1+TRAIL kill	SENP6 inh	SENP8 conf	SENP6 confirm	SENP7 conf	Casp3 SENP sel	Luc interf
O=C1CCc2cc(S(=O)(=O)Nc3ccccc3)ccc2N1	-9	-1	0	-3	x	-8	x	x	x	x	x
CCOC(=O)C1=C(C)Nc2ccccc2N/C1=N\S(=O)(=O)c1ccccc1	5	3	27	0	x	-1	x	x	x	x	x
COc1ccccc1NC(=O)c1ccc(C(=O)Nc2ccccc2OC)nc1	3	4	6	-1	x	15	x	x	x	x	x
Nc1c(C(=O)O)ccc2c1C(=O)c1ccccc1C2=O	4	1	29	54*	3	-9	69*	66*	83*	79*	73*
CC(=O)N(C1=C(O)c2ccccc2C(=O)C1=O)C1CCCCC1	8	35	19	5	x	3	x	x	x	x	x
O=C(COC(=O)CC1Sc2ccccc2NC1=O)NCc1ccccc1 (centres undefined)	-3	-14	9	1	x	-13	x	x	x	x	x
Cc1ccc([N+](=O)[O-])cc1S(=O)(=O)Nc1cccc(-c2ccc(N3CCCC3)nn2)c1	16	7	13	83*	x	90*	62*	76*	87*	70*	6
O=C(N/N=C/c1ccc(OC(=O)c2ccccc2Cl)cc1)c1ccccn1	71*	26	-7	5	x	4	12	11	15	29	10
CCOC(=O)Cn1c2ccc(C)cc2c2nc(C)sc21	2	-14	11	6	-1	51*	8	8	-6	-8	-10
COC(=O)/C(=C\Nc1ccc(Oc2ccc(F)cc2F)nc1)NC(=O)c1ccccc1	2	3	24	-1	6	-2	x	x	x	x	x
COc1ccc(/C=N/N=C2/NC(=O)CC(C(=O)O)S2)cc1 (centres undefined)	5	-6	18	1	21	15	x	x	x	x	x
O=C1COc2ccc(C(=O)COC(=O)c3ccc(F)cc3Cl)cc2N1	-2	-5	5	-6	x	9	x	x	x	x	x
CCCc1[nH]n(-c2ccc([N+](=O)[O-])cc2)c(=O)c1C=NCCN1CCNCC1	87*	x	x	84*	-8	92*	78*	50*	57*	85*	69*
COc1cc(OC)nc(NC(=S)NC(=O)c2ccccc2)n1	26	-3	-17	15	31	34	x	x	x	x	x
Cc1cccc(C(=O)O/N=C/c2ccc(Br)cc2)c1	62*	1	6	61*	8	68*	50	74*	88*	61*	34
COc1cc(/C=C/c2ccc3cccc(O)c3n2)cc(OC)c1OC	-8	27	-146	-4	x	2	x	x	x	x	x
CCC(C)c1ccc(NC(=O)COC(=O)CCNC(=O)c2ccco2)cc1 (centres undefined)	-1	-11	1	3	x	-12	x	x	x	x	x
COc1cccc(C(C[N+](=O)[O-])c2c(C)[nH]n(-c3ccccc3)c2=O)c1 (centres undefined)	85*	-6	73*	65*	x	83*	8	8	2	-3	-2
COc1ccc(C(=O)NCc2nnc(SCC(=O)Nc3cc(Cl)ccc3OC)o2)cc1	-2	8	11	5	x	-3	x	x	x	x	x
Cc1ccc(CNC(=O)CN2C(=O)NC3(CC(C)CC(C)(C)C3)C2=O)cc1 (centres undefined)	4	18	0	-3	x	-3	x	x	x	x	x
CCOc1ccc(/C=C/C(=O)Oc2ccccc2)cc1	59*	-13	-2	12	x	12	16	15	34	33	12
CCc1nc2ccc(C(=O)NC3CCN(Cc4ccccc4)CC3)cn2c1N(C)Cc1ccc(N(C)C)cc1	x	-6	11	x	x	x	x	x	x	x	x
CCOC(=O)c1c(NC(=O)CSc2nccn2C)sc(C(=O)NC)c1C	-5	9	0	-7	x	-10	x	x	x	x	x
COc1ccc(OC)c(N/C=C/C(=O)c2ccc(OC)c(OC)c2)c1	-2	-4	-198	-5	x	11	x	x	x	x	x
Cc1cc(C(=O)O)ccc1N/C=C1\CCCC(C)C1=O (centres undefined)	27	1	-44	77*	4	79*	9	89*	99*	62*	88*
SMILES	SENP7 inh	TRAIL sens C8	SENP8 block-1	SENP8 block-2	PPC-1+TRAIL kill	SENP6 inh	SENP8 conf	SENP6 confirm	SENP7 conf	Casp3 SENP sel	Luc interf
Cc1ccc(NC(=O)Nc2ccccc2C(=O)NCc2ccccc2)cc1	73*	18	-145	42	6	25	13	19	76*	56*	48
C=COC(=O)CSc1nc(-c2cccs2)ccc1C#N	7	6	-310	49	-12	57*	-5	70*	28	42	-5
COC(=O)c1ccc(-c2nc(-c3cccs3)no2)cc1	98*	58*	5	87*	34	92*	78*	88*	89*	88*	38
O=C(Nc1ccc(-c2n[nH]c(=S)o2)cc1)c1ccccc1Br	20	1	-154	49	x	80*	57*	54*	80*	74*	62*
O=[N+]([O-])c1ccc2nc(-c3ccccc3)[nH]c2c1	85*	12	16	79*	16	82*	6	81*	95*	83*	82*
Cc1ccc(S/C=C\C(=O)c2ccccc2)cc1	92*	55*	15	82*	2	87*	6	90*	79*	64*	55*
Cc1cc(NC(=O)c2csc([C@@H]3O[C@H](CO)[C@H](O)[C@H](O)[C@H]3O)n2)n(C)n1	x	4	3	x	x	x	x	x	x	x	x
Cc1ccc(-c2nc3sc4c(c3c(=O)n2N)CCCC4)cc1	54*	28	-30	36	26	72*	9	66*	88*	41	17
CCc1cccc2c(C(=O)COC(=O)c3ccccc3)c[nH]c12	53*	8	18	25	22	60*	7	5	73*	23	46
COc1ccc2nc(NC(=O)c3cccs3)sc2c1	97*	-8	12	94*	47	96*	2	4	-3	10	17
CC(=O)Nc1ccc2nc(-c3cccn3C)[nH]c2c1	4	0	-142	1	x	-7	x	x	x	x	x
N#Cc1c(/N=C/c2cccs2)sc2c1CCC2	95*	10	28	79*	21	65*	35	35	22	34	22
C/C(=N\NC(=O)c1ccc(Br)cc1)c1ccccc1	36	45	20	38	14	70*	24	55*	36	48	21

Bioassay records (PubChem)
